# Key:
# Assay in all cases: DAPPL (digital affinity profiling via proximity ligation, sequencing); 10 mM Tris-HCl pH 7.5, 50 mM NaCl, 1 mM DTT, 4% glycerol, room temperature, 30 min; GST-TFs on glutathione beads, 16-mer random dsDNA library, 0.1% formaldehyde crosslink after washing; high values mean tight binding
# Conditions in all cases: protein: recombinant; tags: N-terminal GST; dsDNA, one strand shown
# ETV2 = molecular target: T1, ETV2 (Homo sapiens, UniProt O00321 1-342)
# T1 sequence: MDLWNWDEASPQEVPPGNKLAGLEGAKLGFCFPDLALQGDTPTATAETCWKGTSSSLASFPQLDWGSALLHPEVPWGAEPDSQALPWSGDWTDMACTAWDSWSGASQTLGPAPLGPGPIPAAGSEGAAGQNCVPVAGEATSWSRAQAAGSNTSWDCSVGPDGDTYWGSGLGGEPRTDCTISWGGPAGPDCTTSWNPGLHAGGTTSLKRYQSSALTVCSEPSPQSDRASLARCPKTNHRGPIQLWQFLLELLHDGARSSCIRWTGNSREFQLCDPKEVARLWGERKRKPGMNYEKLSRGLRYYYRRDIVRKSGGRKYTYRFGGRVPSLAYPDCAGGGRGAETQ
# How it was run: (§1)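 The binding signal reported is, for every hexamer, its read frequency for a factor over its read frequency for the tag-only sample. Reads came from pools of yeast-expressed, GST-fused human transcription factors on glutathione beads, barcoded with DNA and mixed with that sample, which were incubated with 200 nmole of a random double-stranded 16-mer DNA library in Tris/NaCl/DTT/glycerol buffer at room temperature for 30 min. After washing, the pools were crosslinked with 0.1% formaldehyde, proximity-ligated with BsaI/T4 ligase for 1 h at 37 °C, PCR-amplified and sequenced on an Illumina NextSeq500.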
# ELF3 = molecular target: T2, ELF3 (Homo sapiens, UniProt P78545 1-371)
# T2 sequence: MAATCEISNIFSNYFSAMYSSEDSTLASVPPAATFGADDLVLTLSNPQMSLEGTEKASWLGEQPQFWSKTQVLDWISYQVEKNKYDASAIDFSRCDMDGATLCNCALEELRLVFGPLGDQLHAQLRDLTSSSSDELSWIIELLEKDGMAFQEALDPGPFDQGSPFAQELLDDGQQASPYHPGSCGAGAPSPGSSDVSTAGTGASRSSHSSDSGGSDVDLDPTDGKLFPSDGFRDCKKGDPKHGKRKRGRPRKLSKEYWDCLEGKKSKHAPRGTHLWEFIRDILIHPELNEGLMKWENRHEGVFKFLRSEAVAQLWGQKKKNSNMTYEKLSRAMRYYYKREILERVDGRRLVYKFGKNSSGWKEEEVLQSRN
# How it was run: as §1
# ETV1 = ETV1 (Homo sapiens, UniProt P50549 1-477)
# Chain of ETV1 (P50549 whole entry): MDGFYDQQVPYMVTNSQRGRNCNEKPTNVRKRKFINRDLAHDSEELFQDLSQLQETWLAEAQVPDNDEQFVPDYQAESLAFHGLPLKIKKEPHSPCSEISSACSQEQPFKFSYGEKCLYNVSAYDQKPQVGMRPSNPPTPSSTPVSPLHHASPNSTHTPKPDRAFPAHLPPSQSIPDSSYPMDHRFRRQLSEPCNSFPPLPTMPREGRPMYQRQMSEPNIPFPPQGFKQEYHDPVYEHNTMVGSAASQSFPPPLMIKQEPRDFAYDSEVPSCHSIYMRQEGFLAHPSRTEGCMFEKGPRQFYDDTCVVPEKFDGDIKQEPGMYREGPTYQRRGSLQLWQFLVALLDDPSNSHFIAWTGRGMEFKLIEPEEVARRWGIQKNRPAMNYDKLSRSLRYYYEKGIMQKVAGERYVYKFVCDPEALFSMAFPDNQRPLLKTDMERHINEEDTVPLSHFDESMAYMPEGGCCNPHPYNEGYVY
# How it was run: as §1
# ERF = molecular target: T3, ERF (Homo sapiens, UniProt P50548 1-548)
# T3 sequence: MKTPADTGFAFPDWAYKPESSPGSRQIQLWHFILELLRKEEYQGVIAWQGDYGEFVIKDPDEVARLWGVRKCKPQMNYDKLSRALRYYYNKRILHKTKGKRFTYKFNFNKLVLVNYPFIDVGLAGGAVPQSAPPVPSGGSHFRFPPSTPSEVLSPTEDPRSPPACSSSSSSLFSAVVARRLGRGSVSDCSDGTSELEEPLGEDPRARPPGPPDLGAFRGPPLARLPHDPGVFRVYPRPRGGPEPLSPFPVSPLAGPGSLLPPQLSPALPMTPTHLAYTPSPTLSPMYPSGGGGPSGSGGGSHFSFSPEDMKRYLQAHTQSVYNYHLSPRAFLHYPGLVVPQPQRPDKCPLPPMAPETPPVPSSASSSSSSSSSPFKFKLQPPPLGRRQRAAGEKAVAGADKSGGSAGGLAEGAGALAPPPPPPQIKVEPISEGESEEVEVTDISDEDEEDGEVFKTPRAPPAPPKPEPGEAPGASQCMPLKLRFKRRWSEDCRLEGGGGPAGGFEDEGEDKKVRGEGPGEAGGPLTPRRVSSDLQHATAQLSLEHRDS
# How it was run: as §1
# ETV3L = molecular target: T4, ETV3L (Homo sapiens, UniProt Q6ZN32 1-361)
# T4 sequence: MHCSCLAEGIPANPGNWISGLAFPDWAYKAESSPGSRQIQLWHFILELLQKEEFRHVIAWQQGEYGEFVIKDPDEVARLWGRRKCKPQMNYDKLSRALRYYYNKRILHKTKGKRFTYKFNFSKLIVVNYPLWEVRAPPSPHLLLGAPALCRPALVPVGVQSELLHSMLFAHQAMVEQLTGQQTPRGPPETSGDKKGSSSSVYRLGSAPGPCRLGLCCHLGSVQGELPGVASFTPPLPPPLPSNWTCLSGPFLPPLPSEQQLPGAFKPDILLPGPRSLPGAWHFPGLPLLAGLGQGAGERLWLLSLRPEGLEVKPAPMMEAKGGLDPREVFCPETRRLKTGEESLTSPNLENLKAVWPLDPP
# How it was run: as §1
# ETS2 = molecular target: T5, ETS2 (Homo sapiens, UniProt P15036 1-469)
# T5 sequence: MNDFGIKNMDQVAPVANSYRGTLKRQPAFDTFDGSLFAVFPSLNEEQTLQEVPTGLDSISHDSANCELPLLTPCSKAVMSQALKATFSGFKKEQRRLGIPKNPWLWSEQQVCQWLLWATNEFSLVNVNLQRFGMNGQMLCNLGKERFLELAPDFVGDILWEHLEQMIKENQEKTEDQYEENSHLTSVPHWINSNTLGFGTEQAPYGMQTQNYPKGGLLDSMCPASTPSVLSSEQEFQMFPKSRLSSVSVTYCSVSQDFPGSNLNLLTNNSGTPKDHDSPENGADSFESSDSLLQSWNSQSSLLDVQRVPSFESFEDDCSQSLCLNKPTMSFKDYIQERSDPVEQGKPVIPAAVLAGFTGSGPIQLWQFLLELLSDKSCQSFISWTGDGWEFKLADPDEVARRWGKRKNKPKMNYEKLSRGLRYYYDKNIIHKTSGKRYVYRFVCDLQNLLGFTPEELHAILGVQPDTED
# How it was run: as §1
# SPDEF = molecular target: T6, SPDEF (Homo sapiens, UniProt O95238 1-335)
# T6 sequence: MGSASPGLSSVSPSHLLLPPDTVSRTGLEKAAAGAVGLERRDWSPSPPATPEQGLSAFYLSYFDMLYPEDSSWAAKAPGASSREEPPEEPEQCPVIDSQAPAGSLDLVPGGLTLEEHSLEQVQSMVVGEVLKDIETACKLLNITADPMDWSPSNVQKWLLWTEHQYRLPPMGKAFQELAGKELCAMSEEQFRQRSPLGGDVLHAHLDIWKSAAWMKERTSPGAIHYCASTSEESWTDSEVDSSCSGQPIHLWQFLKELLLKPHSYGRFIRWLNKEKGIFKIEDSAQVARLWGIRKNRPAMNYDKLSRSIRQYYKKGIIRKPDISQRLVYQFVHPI
# How it was run: as §1
# ETV7 = molecular target: T7, ETV7 (Homo sapiens, UniProt Q9Y603 1-341)
# T7 sequence: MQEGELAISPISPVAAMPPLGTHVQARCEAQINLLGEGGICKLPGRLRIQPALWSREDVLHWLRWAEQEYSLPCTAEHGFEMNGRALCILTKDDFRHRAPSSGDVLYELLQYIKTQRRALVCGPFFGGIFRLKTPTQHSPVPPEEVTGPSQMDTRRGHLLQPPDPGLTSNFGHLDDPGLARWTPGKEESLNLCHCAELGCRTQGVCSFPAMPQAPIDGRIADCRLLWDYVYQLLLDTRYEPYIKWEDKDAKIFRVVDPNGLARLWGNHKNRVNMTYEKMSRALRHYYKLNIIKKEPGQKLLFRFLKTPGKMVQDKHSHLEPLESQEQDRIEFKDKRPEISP
# How it was run: as §1
# ETV3 = molecular target: T8, ETV3 (Homo sapiens, UniProt P41162-2 1-143)
# T8 sequence: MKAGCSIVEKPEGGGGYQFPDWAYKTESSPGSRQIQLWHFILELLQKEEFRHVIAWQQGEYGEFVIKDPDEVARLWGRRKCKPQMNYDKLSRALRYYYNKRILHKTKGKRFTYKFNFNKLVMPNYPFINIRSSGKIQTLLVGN
# How it was run: as §1
# ETV6 = ETV6 (Homo sapiens, UniProt P41212 1-452)
# Chain of ETV6 (P41212 whole entry): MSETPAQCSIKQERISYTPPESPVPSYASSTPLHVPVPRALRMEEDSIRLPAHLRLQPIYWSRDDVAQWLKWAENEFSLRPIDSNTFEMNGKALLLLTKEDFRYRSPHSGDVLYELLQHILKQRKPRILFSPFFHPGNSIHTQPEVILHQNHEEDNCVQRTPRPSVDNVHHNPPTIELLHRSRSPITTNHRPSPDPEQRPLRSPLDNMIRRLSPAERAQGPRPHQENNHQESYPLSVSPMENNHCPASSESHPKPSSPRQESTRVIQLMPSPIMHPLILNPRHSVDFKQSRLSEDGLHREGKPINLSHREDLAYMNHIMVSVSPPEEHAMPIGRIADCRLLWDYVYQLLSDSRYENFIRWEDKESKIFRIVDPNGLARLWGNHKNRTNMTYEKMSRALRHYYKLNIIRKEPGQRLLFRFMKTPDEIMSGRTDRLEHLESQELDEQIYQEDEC
# How it was run: as §1
sequence,measurement,setting,value
CCCAAA,binding signal,ETV2,"1.3 fold enrichment (6-mer frequency, TF over GST control)"
same,binding signal,ELF3,"1.2 fold enrichment (6-mer frequency, TF over GST control)"
same,binding signal,ETV1,"1.08 fold enrichment (6-mer frequency, TF over GST control)"
same,binding signal,ERF,"1.11 fold enrichment (6-mer frequency, TF over GST control)"
same,binding signal,ETV3L,"1.12 fold enrichment (6-mer frequency, TF over GST control)"
same,binding signal,ETS2,"1.02 fold enrichment (6-mer frequency, TF over GST control)"
same,binding signal,SPDEF,"1.06 fold enrichment (6-mer frequency, TF over GST control)"
same,binding signal,ETV7,"1.09 fold enrichment (6-mer frequency, TF over GST control)"
same,binding signal,ETV3,"1.02 fold enrichment (6-mer frequency, TF over GST control)"
same,binding signal,ETV6,"1.1 fold enrichment (6-mer frequency, TF over GST control)"

# From PMC7862700, “An all-to-all approach to the identification of sequence-specific readers for epigenetic DNA modifications on cytosine”
